From PubChem
MCF10A rerep: A quantitative high throughput screen for small molecules that induce DNA re-replication in MCF 10a normal breast cells; MCF 10A DNA re-replication, Hoechst nuclear intensity, 48 h; Potency, µM (highest dose often 46.1 µM), inactives show at the highest dose activity, positive = re-replication, most hits filed as activators; 350,000 compounds, 2.9% hits; also: % of control where 0% means no effect; nearly all actives have a fitted effect of over 50% in size
KB-3-1 cytotox: qHTS assay for MDR1-selective chemotherapeutics: Primary screen using the parental adenocarcinoma cell KB-3-1; KB-3-1 viability, CellTiter-Glo ATP luminescence, 72 h; Potency, µM (titrated, usually from 46.1 µM), usual class: cytotoxic; 400,000 compounds, 1.4% hits; also: % is scaled to controls: 0 for no effect and ±100 for the full control effect; nearly all actives have a fitted effect of over 60% in size
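Cytotoxicity in the drug-sensitive parental line KB-3-1 was scored as loss of CellTiter-Glo luminescence following 72 h incubation with compound. Values come from curve fitting of normalized concentration-response data.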
KB-V1 MDR tox: qHTS assay for MDR1-selective chemotherapeutics: Primary screen using the drug-selected MDR subline cells KB-V1; KB-V1 MDR cells viability, CellTiter-Glo, 72 h; 400,000 compounds, 3.4% hits; Potency, µM (titrated, usually from 46.1 µM), usual class: cytotoxic; also: % is scaled to controls: 0 for no effect and ±100 for the full control effect; nearly all actives have a fitted effect of over 60% in size
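In this primary screen, KB-V1 cells overexpressing P-gp are incubated with library compounds (lowest to highest concentration) for 72 h at 37 degrees C before a luminescent ATP viability read.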
SW480 rereplic: A quantitative high throughput screen for small molecules that induce DNA re-replication in SW480 colon adenocarcinoma cells. 340,000 compounds, 1.8% hits. SW480 DNA re-replication, Hoechst DNA content imaging, 48 h. Potency, µM (highest dose often 46.1 µM), for the others: at the top dose re-replication activation, most hits filed as activators; also: % of control where 0% means no effect; nearly all actives have a fitted effect of over 55% in size
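Quantitative HTS format with DMSO vehicle controls; 48 hr drug incubation at 37 C, then 40 min Hoechst staining and scanning imager measurement at 405 nm excitation.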
PINK1 expr mod: A Quantitative High throughput Screen to Identify Chemical Modulators of PINK1 Expression | PINK1 immunofluorescence, high-content cytometry, 24 h | 410,000 compounds, 0.2% hits | Potency, µM (doses to about 76.6 µM), for inactives: at the top dose activation (PINK1 increase), most hits filed as activators | AID 624263, 2012; active = well fitted activation curve with a large enough effect; inconclusive = small, poorly fitted or top-dose-only effect; cell line not stated here; also: % of control where 0% means no effect; nearly all actives have a fitted effect of over 65% in size
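Measures PINK1 amount and localization on or inside mitochondria by immunofluorescence. Stable cells get compounds at 5 concentrations for 24 hours before fixation and staining; CCCP controls included.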
* = called active by the depositor; i = inactive; ? = inconclusive; / = no result given; [ ] = remark or other dose. A selection: hits, their analogues and other compounds. The true share with any hit is near 6.7%. Unless noted, calls follow the shape of the dose curve; as a rule, active = well fitted curve in the direction sought with a large enough effect; inconclusive = small, poorly fitted or top-dose-only effect, or another doubt; inactive = no such curve, though single readings can be large; an effect the other way counts as inactive or inconclusive. Potency is read from the fitted curve at half-maximal effect.

SMILES	MCF10A rerep	KB-3-1 cytotox	KB-V1 MDR tox	SW480 rereplic	PINK1 expr mod
CCc1cc(=O)n2[nH]c(-c3ccccc3)c(-c3ccccc3)c2n1	?	?	i	20.6µM*	-2.5%
Cc1ccc(NC(=O)CSCC(=O)OC(C)C(=O)Nc2ccccc2C)cc1 (configuration not stated)	-3.7%	i	i	0.2%	1.7%
COc1cc(SC)ccc1C(=O)NCc1ccc(C)cc1	-10.1%	i	i	-2.4%	10.5%[38.3 µM]
C[C@@H]1CN([C@@H](C)CO)C(=O)CCCn2nncc2CO[C@H]1CN(C)C(=O)c1ccccc1	/	i	i	/	1.2%
COc1ccc(CC(=O)Nc2cccc(-c3nnc(-c4ccc(C)cc4)o3)c2)cc1OC	?	i	4.11µM*	-2.4%	14.7%[38.3 µM]
CCn1c(SCC(=O)Nc2nccs2)nnc1-c1ccccc1	15.8%	i	?	-2.6%	-0.6%[38.3 µM]
CCCCCCN(C(=O)CCl)c1ccccc1	?	i	i	9.2µM*	-2.0%
COc1ccc(OC)c(NCc2cccn2-c2nnc(N3CCC(C)CC3)s2)c1	/	/	/	/	13.2%
COc1cc(CN2CCc3nc(N4CCN(c5ncccn5)CC4)ncc3C2)cc(OC)c1OC	/	?	6.51µM*	/	0.6%
Cc1ccc(C)c(OCCC(=O)Nc2cccc(S(=O)(=O)NC3=NCCCCC3)c2)c1	?	i	i	1.7%	1.6%
COc1ccccc1NS(=O)(=O)c1cccc(C(=O)N2CCCCCCC2)c1	-0.4%	i	16.4µM*	-3.8%	-2.5%
O=C(O)CCC(=O)Nc1cccc2cccnc12	-8.1%	i	i	0.0%	0.2%
C/C(=N\NC(=O)c1ccccc1[N+](=O)[O-])c1c(O)cc(C)oc1=O	-6.0%	i	i	-7.3%	-1.1%
CCc1ccc(C(=O)Cn2ncc(Cl)c(Cl)c2=O)cc1	5.8µM*	7.31µM*	?	7.31µM*	-2.3%
COc1ccc(/C=C/C(=O)c2ccccc2)cc1Cn1nnc2ccccc21	11.6µM*	i	20.6µM*	?	-3.1%
COc1cc(C=C(C#N)C(=O)c2ccccc2)cc(OC)c1OC	/	i	i	/	-0.8%
CC(=O)C1=C(C)N(Cc2ccco2)C(=O)C1(NC(=O)C1CCCCC1)C(F)(F)F (configuration not stated)	-1.5%	i	18.4µM*	8.7%	-0.4%[38.3 µM]
CC(O)(c1cccnc1)c1nc(-c2ccc3ccccc3c2)cs1 (configuration not stated)	/	?	6.51µM*	/	-0.9%
O=C(NN=C1CCCCCC1)c1cc(-c2ccccc2)nc2ccccc12	16.4µM*	?	i	5.1%	-1.8%
Cc1cc(C)cc(OCC(=O)Nc2cccc(S(=O)(=O)NC3=NCCC3)c2)c1	?	?	i	20.6µM*	0.4%
O=S(=O)(Nc1cccc(-c2cn3cccnc3n2)c1)c1ccc(F)cc1	-0.2%	i	20.6µM*	-1.9%	-1.6%
Cc1ccc(C)c(Nc2nc3nonc3nc2N2CCOCC2)c1	-1.3%	i	?	0.3%	2.1%
Cc1ccc(C(=O)N/C(=C/c2ccc(-c3cccc([N+](=O)[O-])c3)o2)C(=O)NC(C)C)cc1	20.0%	i	3.66µM*	-0.1%	4.9%
COCCNc1oc(-c2ccc(C)cc2)nc1C#N	1.7%	i	23.1µM*	-173.3%	-0.4%
CC(=O)N1CCc2c(sc3c2c(=O)n(CCc2ccccc2)c(=O)n3Cc2ccccc2C)C1	/	i	?	/	-1.0%
SMILES	MCF10A rerep	KB-3-1 cytotox	KB-V1 MDR tox	SW480 rereplic	PINK1 expr mod
COc1ccc(-n2c(-c3ccccc3)nnc2-c2ccc(Cl)cc2)cc1	-9.0%	i	i	-8.9%	1.2%
Nc1cc(C(F)(F)F)ccc1S(=O)(=O)Nc1cccc2c1NCCC2	/	/	/	/	3.5%
COc1ccc(NC(=O)C2CCN(S(=O)(=O)c3c(C)noc3/C=C/c3cccs3)CC2)cc1Cl	/	/	/	/	0.9%
COc1ccc(N(CC(=O)Nc2cc(C)on2)S(=O)(=O)c2ccc(Cl)cc2)cc1	0.5%	i	i	1.2%	11.3%
COc1ccccc1CNC(=O)Nc1nnc(-c2ccncc2)s1	/	?	i	/	/
O=C(COC(=O)c1c(Cl)cccc1Cl)Nc1ccccc1Br	?	i	18.4µM*	7.2%	0.5%
Cc1ncc2c(c1CNC(=O)/C=C/c1cccs1)CCN(C(=O)C1CC(=O)OC13CCCCC3)C2 (configuration not stated)	/	/	/	/	-0.1%
Cc1c(NC(=O)/C(C#N)=C/c2ccc(-c3cccc(Cl)c3)o2)c(=O)n(-c2ccccc2)n1C	?	?	9.2µM*	?	8.1%
COc1ccc(-c2onc(C)c2-c2ccc(C(=O)OC(C)C)o2)c(O)c1	?	?	20.6µM*	15.6%	16.9%
COc1ccc(CCNC(=O)CN(C)S(=O)(=O)c2cccs2)cc1OC	-1.4%	i	?	-3.5%	-2.0%
Cc1cc(C(=O)Nc2cnn(Cc3ccc(Cl)cc3Cl)c2)no1	13.4%	i	13µM*	-0.8%	-2.3%[38.3 µM]
CCOC(=O)Cc1nnc(NC(=O)CSc2nnc3c4ccccc4n(C)c3n2)s1	?	i	i	0.731µM*	2.3%[38.3 µM]
CSc1cc(-c2ccc(Cl)cc2)c(C(=O)NN)s1	?	?	8.2µM*	?	15.8%[38.3 µM]
O=C(Nc1ccc2c(c1)OCCO2)C1C(c2ccccc2)=Nc2ccccc2N1C(=O)c1cccnc1 (configuration not stated)	/	i	i	/	/
CCC(C)Nc1sc(S(=O)(=O)CC)nc1S(=O)(=O)c1ccc(C)cc1 (configuration not stated)	/	i	i	/	-0.4%
COc1cc2nc(NCc3ccccc3)n3nc(-c4ccccc4)nc3c2cc1OC	/	i	i	/	1.2%
